According to PubChem BioAssay AID1492 (National Center for Advancing Translational Sciences (NCATS), 2009):
Records with an inconclusive call do not appear. The source made the active and inactive calls. The call rests on the fitted dose curve; in most records, active means well fitted inhibition curve with a large enough effect; inconclusive means small, poorly fitted or top-dose-only effect; inactive means flat fitted curve, though single readings scatter.

What follows are compounds tested against Muscarinic acetylcholine receptor M1 (Rattus norvegicus) (UniProt P08482) (assay: Counterscreen Concentration-Response Assay for Antagonists of the Neuropeptide S Receptor: Muscarinic Receptor Calcium Signal Transduction.). Settings: CHO-M1 cells, carbachol-induced calcium fluorescence, FDSS; series mostly up to 20.2 µM; activity, negative = inhibition: at the top concentration.
From the text: NIH Chemical Genomics Center [NCGC] NIH Molecular Libraries Probe Production centers Network [MLPCN] MLPCN Grant: X01-DA026210-01 Assay Submitter (PI): Heilig, Markus Alexander NCGC Assay Overview: Neuropeptide S receptor (NPSR), previously known as GPR154, is a recently de-orphanized G protein coupled receptor. Its endogenous ligand is the 20 amino acids peptide Neuropeptide S (NPS). […] NPS and its receptor are found in various tissues. Specifically they are highly expressed in brain areas that have been implicated in modulation of arousal, stress and anxiety. Central administration of NPS in mice produces an unusual profile of activity by inducing wakefulness and arousal, while at the same time suppressing anxiety. Therefore, NPSR may represent a novel drug target for the treatment of sleep and anxiety disorders. To identify NPSR antagonists, we developed a cell-based assay with transfected NPS receptor. NPS can stimulate the production of cAMP as well as release intracellular calcium in Chinese hamster ovary cells stably expressing NPS receptor. This change in intracellular calcium can be detected using a calcium indicator dye on a calcium imaging plate reader system (FDSS). To validate the specific action of compounds on the NPS receptor, a counterscreen was developed that tests compounds' antagonism of M1 muscarinic receptor stimulation by carbachol. The protein, gene and taxonomy linked to this assay refer to Rattus norvegicus, but Chinese Hamster ovary cells were actually used.
NCGC Assay Protocol Summary: A Chinese hamster ovary (CHO) cell line stably expressing muscarinic acetylcholine M1 receptor (CHO-M1) was obtained from ATCC and maintained in F-12 Kaighn's media (Invitrogen, Carlsbad, CA, 21127) supplemented with 10 % FBS, 100 units/ml penicillin, 100 ug/ml streptomycin and 250 ug/ml geneticin at 37C, 5% CO2 in a humidified atmosphere. Before the assay, aliquots of cells were frozen and stored at -135C. The assay was performed on a FDSS-7000 kinetic plate reader in 1536-well format. The maximums of kinetic fluorescence responses were converted into text files using the instrument's software data export utility. […] AC50 values were determined from concentration-response data modeled with the standard Hill equation. CHO-M1 1536-well FDSS assay protocol: (1) Frozen CHO-M1 cells were thaw, washed once with fresh media and resuspended in F-12 Kaighn's media supplemented with 10 % FBS, 100 units/ml penicillin and 100 ug/ml streptomycin. Cells were plated at 3 ul/well (1200 cells) to black, clear-bottom, tissue-culture treated 1536-well plates, and then cultured at 37C, 5 % CO2 for 16 to 30 hours. (2) Add 3 ul of calcium dye (from High Performance PBX Calcium Assay Kit, BD Biosciences). The calcium dye was prepared according to the manufactory's instruction. (3) Incubation at 37C, 5 % CO2 for 60 min. (4) Add 23 nl/well of compound in DMSO solution. The final titration for each compound was between 0.6 nM and 46 uM. (5) Load plates to FDSS-7000. The following steps were performed on FDSS-7000. (6) Record fluorescent background (Ex 480 nm, Em 520-560 nm) for 10 s. (7) Add 2 ul of stimulation reagent (1X HBSS buffer, 0.1% BSA, 60 nM carbachol). Record antagonist response (Ex 480 nm, Em 520-560 nm) for 180 s. Keywords: MLSMR, MLPCN, NIH Roadmap, qHTS, NCGC, NPS, Neuropeptide S Antagonists

Structure (SMILES) | Potency | activity, negative = inhibition
O=C(COC(=O)c1ccccc1C(=O)c1ccc(Cl)c([N+](=O)[O-])c1)NC1CCCCCC1 | 4.47 µM (active) | 
c1ccc(-c2ccc(-c3nc(-c4cccnc4)no3)cc2)cc1 |  | 12.7% (inactive)
C=CCOc1c(Cl)cc(CNc2ccc(N(C)C)cc2)cc1OC |  | 7.52% (inactive)
Nc1ccc(-c2nc3c(Cl)cc(N)cc3[nH]2)cc1 |  | -5.43% (inactive)
O=C(O)C1CCN(c2nc(-c3ccccc3)nc3c2oc2ccccc23)CC1 |  | -11.1% (inactive)
OC(C#Cc1ccccn1)c1cccs1 (stereo not given) |  | -17% (inactive)
N#CC(C#N)=c1ccc2c(c1)NC1(CCCCC1)N=2 |  | -17.5% (inactive)
O=C1Nc2ccc(S(=O)(=O)N3CCCC3C(=O)O)c3cccc1c23 (stereo not given) |  | 0.459% (inactive)
N#Cc1cnn(-c2ncnc3sc4c(c23)CCCC4)c1N |  | 9.92% (inactive)
COc1ccc(NC(=O)/C(Cl)=C(/Cl)S(=O)Cc2ccc(C)cc2)cn1 (stereo not given) | 10 µM (active) | 
C#CC(=O)N(c1cccc(OC)c1)C(C(=O)NC1CCCC1)c1cccs1 (stereo not given) |  | -9.03% (inactive)
CCc1ccc2oc(-c3cc(N)cc(C)c3O)nc2c1 |  | 17.3% (inactive)
CC(=O)n1nc2nc(C)cc(C)c2c1N |  | -5.44% (inactive)
COc1ccccc1-c1nnc(SC2CCc3ccccc3NC2=O)s1 (stereo not given) |  | -0.169% (inactive)
C=CCNC(=O)/C(C#N)=C/c1cn(-c2ccccc2)nc1-c1ccc(OC)c([N+](=O)[O-])c1 |  | -10.9% (inactive)
COc1ccc(-c2cc(N)n(S(=O)(=O)c3c(F)c(F)c(F)c(F)c3F)n2)cc1OC | 11.2 µM (active) | 
CN(C)c1ccc(N2CN=C3SCC(=O)N3C2)cc1 |  | -3.33% (inactive)
COc1cccc(C(=O)/C=C/Nc2ccc(S(=O)(=O)Nc3cccc(C(C)=O)c3)cc2)c1 |  | -19.1% (inactive)
Brc1ccc(CSc2ncn[nH]2)cc1 |  | -10.8% (inactive)
COc1ccc(N=C2S/C(=C\c3ccc(N4CCOCC4)o3)C(=O)N2CCc2c[nH]c3ccccc23)cc1 | 5.01 µM (active) | 

Structure (SMILES) | Potency | activity, negative = inhibition
Cc1ccc2oc(-c3cccc(NC(=S)NC(=O)/C=C/c4ccco4)c3)nc2c1 |  | -15.2% (inactive)
Nn1c(COc2ccccc2)nnc1SCc1cc(=O)[nH]c2ccccc12 |  | 3.18% (inactive)
Cc1ccc(Cn2cc(SCC(=O)Nc3nccs3)c3ccccc32)cc1 |  | -0.635% (inactive)
O=C(O)CCCCCNc1nc(=S)[nH]c2ccccc12 |  | -7.08% (inactive)
CCn1cc(C(=O)NCC2CCCO2)c(=O)c2cc(S(=O)(=O)N3CCCCCC3)ccc21 (stereo not given) |  | 20.3% (inactive)
CN(C)c1ccc(N=Cc2ccco2)cc1 |  | 3.92% (inactive)
c1ccc(N2CCN(Cc3ccnc4ccccc34)CC2)cc1 |  | 12.5% (inactive)
O=C(/C(=C/c1ccc(Cl)cc1)c1nc2ccccc2[nH]1)c1cccs1 | 7.94 µM (active) | 
O=C(O)c1cccc(Nc2ncnc3ccccc23)c1 |  | -12.1% (inactive)
O=C(CSc1n[nH]c(-c2cccnc2)n1)Nc1ccnc2ccccc12 |  | 3% (inactive)
Cc1cccc(-c2nnc(SCc3cc(=O)[nH]c4ccccc34)n2C)c1 |  | 3.42% (inactive)
Cc1ccc2nc3ccc(N4CCCCCCC4)nn3c(=O)c2c1 |  | 3.52% (inactive)
O=C(/C=C/c1ccco1)NC(=S)Nc1cccc(-c2nc3ccccc3o2)c1 |  | -7.11% (inactive)
Cc1ccc(-c2nnn(CC(=O)Nc3ccccc3-c3ccccc3)n2)c(-n2cnnn2)c1 |  | 6.88% (inactive)
CC1CCCc2sc3nc(N4CCN(CCO)CC4)n4ncnc4c3c21 (stereo not given) |  | 17.7% (inactive)
COCCCn1c(SCc2cc(=O)[nH]c3ccccc23)nnc1-c1ccco1 |  | -8.77% (inactive)
O=c1cc(-c2c(F)c(F)c(F)c(F)c2F)oc2c(F)c(F)c(F)c(F)c12 | 5.01 µM (active) | 
CCC(Sc1ccc2nnc(-c3cccnc3)n2n1)C(=O)O (stereo not given) |  | -10.5% (inactive)
CC1CCCCN1S(=O)(=O)c1ccc(C(=O)Nc2sccc2C(N)=O)cc1 (stereo not given) |  | -6.92% (inactive)
CCOc1ccc(N2C(=O)CC(NCCc3ccncc3)C2=O)cc1 (stereo not given) |  | 9.94% (inactive)
